Shown are actives, neighbours in structure and some others; about 2.3% of the full set was active somewhere.
TRPV1 ag = activates the human vanilloid receptor TRPV1; Q8NER1; AID 540275; activation, % at 8.33 µM; actives 0.19% (n = 320,000); TRPV1-expressing cells, Fluo-8 calcium influx, agonist mode; in the data active = activation above about 80%; inconclusive = between about 30% and that limit; note: 0% is about no effect
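Cells expressing TRPV1 were dye-loaded with Fluo-8 and read kinetically: 10 s baseline, 3 min after compound (agonist portion), then 2 min after EC20 capsaicin (allosteric enhancer portion). Calcium-bound dye fluorescence at 480/520 nm.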
ELG1 repair inh = inhibitors of ELG1-dependent DNA repair in HEK293T cells. HEK293T ELG1-luciferase reporter, luminescence, 16 h; DNA damage induced by 5-fluorouridine. actives 2.3% (n = 330,000). AID 504467. Potency, µM (series often up to 46.1 µM), for inactives: top-dose activity change, negative = inhibition, most hits filed as inhibitors; note: potency is the fitted concentration of half-maximal effect; % is set by controls: 0 for no effect and ±100 for the full control effect; nearly all actives have a fitted effect of over 55% in size
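Quantitative HTS, concentration-response format. 2,000 cells/well co-treated with 5-fluorouridine and compound, 16 hr in 5% CO2 at 37 °C; ONE-Glo luminescence read after 30 min.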
TRPV1 PAM = human TRPV1 potentiation. Q8NER1. TRPV1-expressing cells, Fluo-8 calcium influx, capsaicin EC20 potentiation. potentiation, % at 8.33 µM. actives 0.02% (n = 320,000). AID 540277; in the data active = potentiation above about 80%; inconclusive = between about 30% and that limit; note: 0% is about no effect
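Cells expressing TRPV1 were dye-loaded with Fluo-8 and read kinetically: 10 s baseline, 3 min after compound (agonist portion), then 2 min after EC20 capsaicin (allosteric enhancer portion). Calcium-bound dye fluorescence at 480/520 nm.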
FUS suppressor = suppressors of FUS proteinopathy in yeast. S. cerevisiae FUS-expressing, growth rescue, OD600, 24 h. Potency, µM (titrated, usually from 76.6 µM), usual class: activators. actives 0.24% (n = 390,000);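 note: potency is the fitted concentration of half-maximal effect; plate controls were DMSO vehicle for no effect and reference control for full effect; nearly all actives have a fitted effect of over 55% in size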
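Restored growth of FUS-toxic S. cerevisiae, read as 600 nm absorbance after 24 h at 30C in galactose medium (starting OD 0.005). Controls CP55940 and DMSO.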
Giardia killer = Giardia lamblia killing; Giardia lamblia trophozoite viability; activity change, % at 7.66 µM, hits read low; actives 0.15% (n = 340,000); AID 540267; in the data active = activity change below about -80%; inconclusive = between about -30% and that limit;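 note: parasites exposed to compound for two days anaerobically before the ATP read; % is set by controls: 0 for no effect and ±100 for the full control effect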
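ATP-content bioluminescence gauges trophozoite survival. Cells (100/well) receive compound and incubate anaerobically for 48 hrs at 37 deg C; detection reagent follows for 15-30 min at room temperature.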
An asterisk follows results filed as active; i = inactive; ? = inconclusive; . = not tested or not shown. Unless noted, calls come from the whole dose curve; as a rule, active = well fitted curve in the direction sought with a large enough effect; inconclusive = small, poorly fitted or top-dose-only effect, or another doubt; inactive = no such curve, though single readings can be large; an effect the other way counts as inactive or inconclusive.

SMILES	TRPV1 ag	ELG1 repair inh	TRPV1 PAM	FUS suppressor	Giardia killer
CCCOc1cccc(C2c3c(-c4ccccc4O)n[nH]c3C(=O)N2Cc2ccco2)c1 (stereo not drawn)	.	.	.	i	.
O=C(Cc1ccc(S(=O)(=O)N2CCOCC2)s1)Nc1cc(C(F)(F)F)cc(C(F)(F)F)c1	22	21µM*	-18	i	-2
CCOc1ccc(NC(=O)Cn2c(=O)n(CCc3ccccc3)c(=O)c3c4c(sc32)CN(C(C)=O)CC4)cc1	.	.	.	i	.
Cc1onc(-c2ccccc2)c1C(=O)OCC(=O)N1CCCCC1	.	.	.	i	.
Cc1ccc(S(=O)(=O)N(C)C)cc1NC(=O)c1cc(S(=O)(=O)N2CCCCC2)ccc1N1CCOCC1	4	10µM*	3	i	-16
O=C(C1CCN(c2ncnc3c2nc2n3CCCCC2)CC1)N1CCN(c2ccccc2F)CC1	2	?	-3	i	-1
CCOC(=O)c1c(C)n(-c2ccccc2)c2ccc(OC(=O)c3cccc(OC)c3OC)cc12	.	.	.	i	.
Cc1ccc(C(=O)OCn2ncc(Cl)c(Cl)c2=O)cc1	-3	7.3µM*	9	i	10
Cc1ccc(OCC(=O)NCC2(N3CCOCC3)CCCCC2)cc1C	.	.	.	i	.
COc1ccc(C(=O)/C=C/c2ccc(O)cc2)c2c1CC(O)C(C)(C)O2 (stereo not drawn)	.	23µM*	.	i	-12
COc1ccc(/C=C/S(=O)(=O)NCC(C)C)c(CNC(=O)OC(C)(C)C)c1	.	.	.	i	.
CCC1CCCCN1Cc1nc2c(c(=O)n(C)c(=O)n2C)n1Cc1c(F)cccc1Cl (stereo not drawn)	.	.	.	.	-1
CCOc1cc(/C=N/Nc2nc(Nc3ccccc3)nc(N3CCCCC3)n2)ccc1OCC(=O)O	4	12%	-15	i	8
COc1cccc(N2CCc3c(C)nc4ccc(Cl)cc4c32)c1	6	23µM*	20	i	-1
Cc1ccc(NC2=C(N3CCCCC3)C(=O)c3ccccc3C2=O)cc1	10	-23%	-2	i	2
CC(C)(C)c1ccc(C(=O)Nc2cccc([N+](=O)[O-])c2)cc1	84*	?	-2	.	-19
Cc1ccc(C)c(N2CCN(C(=O)CN(C)S(=O)(=O)c3ccc4c(c3)CCC(=O)N4)CC2)c1	.	23µM*	.	i	-4
CO[C@H]1C=CO[C@@]2(C)Oc3c(C)c(O)c4c(O)c(c(C=NN5CCN(C)CC5)c(O)c4c3C2=O)NC(=O)C(C)=CC=C[C@H](C)[C@H](O)[C@@H](C)[C@@H](O)[C@@H](C)[C@H](OC(C)=O)[C@@H]1C	-3	0%	-9	18µM*	-4
Cc1nc2ccc(S(=O)(=O)NCC(=O)N3CCN(c4ccccc4)CC3)cc2s1	-2	23µM*	4	i	8
Cc1ccccc1NC(=O)/C=C/c1cccs1	?	?	-18	i	10
Nn1c(SCC(=O)Nc2cccc3ccccc23)nnc1-c1cc(-c2ccccc2)n[nH]1	.	.	.	i	.
O=C(Nc1ccc(NC(=O)c2ccco2)nc1)c1ccco1	2	?	16	i	?
COc1ccc(N2CCN(C(=O)c3ccc(COc4ccc([N+](=O)[O-])cc4)o3)CC2)cc1	3	21µM*	8	.	13
Cc1ccc(NC(=O)CN2C(=O)c3ccccc3Sc3ccc(C(=O)N4CCCC4)cc32)cc1	.	.	.	i	.
Cc1ncc(COC(=O)C(C)C)c2cc(C(=O)Nc3ccccc3C(F)(F)F)c(=O)oc12	.	.	.	i	.
SMILES	TRPV1 ag	ELG1 repair inh	TRPV1 PAM	FUS suppressor	Giardia killer
Cc1ccc(CSCCNC(=O)c2ccc(Cl)c(S(=O)(=O)N3CCOCC3)c2)cc1	?	23µM*	10	i	-8
Cc1ccc(S(=O)(=O)N2CCN(CC(=O)Nc3ccccc3C(=O)NC3CC3)CC2)cc1	23	-13%	-1	i	-4
c1ccc(-c2cn(-c3ccccc3)c3[n+]2CCS3)cc1	5	4.6µM*	-2	i	-10
Cc1c(NC(=O)c2sc3c([N+](=O)[O-])cccc3c2Cl)cccc1-c1nc2ccccc2o1	.	.	.	i	.
CCOc1cc(C(=O)NCCN2C(=O)S/C(=C\c3cccnc3)C2=O)cc(OCC)c1OCC	3	18µM*	-2	i	-28
CC(C)(C)OC(=O)C[C@H]1C/C=C\C[C@@H](CC(=O)N(CCO)Cc2ccccc2)C(=O)N2CCC[C@H]2COC1=O	.	23µM*	.	i	-6
CS(=O)(=O)NCCSCc1c(F)cccc1Cl	-1	0%	-12	i	5

Screening results from PubChem.
